Records with an inconclusive call do not appear. Active and inactive are the calls of the source. Calls come from the whole dose curve; as a rule, active = well fitted cell-killing curve with a large enough effect; inconclusive = small, poorly fitted or top-dose-only effect; inactive = no such curve, though single readings can be large or run the other way.
experiment: qHTS of pediatric cancer cell lines to identify multiple opportunities for drug repurposing: Primary screen for MG 63 (6-TG R) cells (AID 1347105); conditions: MG 63 (6-TG R) viability, CellTiter-Glo, 48 h; series mostly up to 46 µM; activity change, negative = cytotoxic: at the top concentration; note: nearly all actives have a fitted effect of over 50% in size
Procedure, shortened: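 Plated cells (500-1,000 per well, growth media) were allowed to settle for 5 hours, treated with compound dilutions for 48 hours, then lysed with CellTiter-Glo for 15 min at room temperature before luminescence reading.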
% is set by controls: 0 for no effect and ±100 for the full control effect.

Structure (SMILES)	activity change, negative = cytotoxic
CN=C(NC#N)NCCSCc1csc(N=C(N)N)n1	-23.5% (inactive)
CCN(CC)C(=O)N1CCN(C)CC1	-19.4% (inactive)
Cc1c(N(C)CS(=O)(=O)O)c(=O)n(-c2ccccc2)n1C	-13% (inactive)
CC1=C(C(=O)O)N2C(=O)[C@@H](NC(=O)[C@H](N)c3ccc(O)cc3)[C@H]2SC1	9.81% (inactive)
COc1c2occc2c(OC)c2c(=O)cc(C)oc12	-12.5% (inactive)
O=c1ccc2ccccc2o1	-20.1% (inactive)
NC(CS)C(=O)O (stereo unspecified)	1.82% (inactive)
CCOC(=O)OC(C)OC1=C(C(=O)Nc2ccccn2)N(C)S(=O)(=O)c2ccccc21 (stereo unspecified)	2.04% (inactive)
NC(=O)c1cc[n+](CC2=C(C(=O)[O-])N3C(=O)[C@@H](NC(=O)Cc4cccs4)[C@H]3SC2)cc1	13.1% (inactive)
COc1cccc(OC)c1C(=O)N[C@@H]1C(=O)N2[C@@H]1SC(C)(C)[C@@H]2C(=O)O	6.32% (inactive)
CN1CCC(=C2c3ccccc3Sc3ccccc32)CC1	-29.7% (inactive)
Nc1ccc(/C=C/c2ccc(N)cc2S(=O)(=O)O)c(S(=O)(=O)O)c1	9.42% [at 0.597 µM] (inactive)
OCc1ccccc1O	-9.5% (inactive)
CCN1CCC[C@H]1CNC(=O)c1c(OC)ccc(Br)c1OC	-8.11% (inactive)
CN1C(CCl)Nc2cc(Cl)c(S(N)(=O)=O)cc2S1(=O)=O (stereo unspecified)	-22.2% (inactive)
Clc1ccc2c(c1)CCc1cccnc1C2=C1CCNCC1	-40% (inactive)
O=S1(=O)c2cccc3cccc(c23)N1CCCN1CCN(c2ccc(F)cc2)CC1	-20.9% (inactive)
COC(=O)CCc1ccc(OCC(O)CNC(C)C)cc1 (stereo unspecified)	-28.4% (inactive)

Structure (SMILES)	activity change, negative = cytotoxic
COc1cc(C(=S)N2CCOCC2)cc(OC)c1OC	-11% (inactive)
Cc1c(F)c(N2CCNC(C)C2)cc2c1c(=O)c(C(=O)O)cn2C1CC1 (stereo unspecified)	41.7% (inactive)
CCCCOc1ccc(OCCCN2CCOCC2)cc1	-6.19% (inactive)
CCOc1ccc(NC(=O)CC(C)O)cc1 (stereo unspecified)	-8.65% (inactive)
CC[N+](CC)(CCNC(=O)C(=O)NCC[N+](CC)(CC)Cc1ccccc1Cl)Cc1ccccc1Cl	0.209% (inactive)
NCCc1ccn[nH]1	2.95% (inactive)
O=c1[nH]c(=O)n([C@H]2CCCO2)cc1F	-2.19% (inactive)
CCCCN1CCCC1C(=O)Nc1c(C)cc(C)cc1C (stereo unspecified)	-13.8% (inactive)
CCN(CCCCOC(=O)c1ccc(OC)c(OC)c1)C(C)Cc1ccc(OC)cc1 (stereo unspecified)	-13.7% (inactive)
CC(C)N=C(N)/N=C(\N)Nc1ccc(Cl)cc1	-26.9% (inactive)
O=C(OCCOCCO)c1ccccc1Nc1cccc(C(F)(F)F)c1	-22.9% (inactive)
CC1(C)O[C@@H]2[C@@H](CO[C@@]3(COS(N)(=O)=O)OC(C)(C)O[C@@H]23)O1	-18% (inactive)
CN1CCC[C@@H]1c1cccnc1	-18.9% (inactive)
Cc1onc(-c2c(Cl)cccc2Cl)c1C(=O)N[C@@H]1C(=O)N2[C@@H]1SC(C)(C)[C@@H]2C(=O)O	-27.9% (inactive)
Cc1cc2c(cc1CC(=O)c1sccc1S(=O)(=O)Nc1onc(C)c1Cl)OCO2	-0.317% (inactive)
Cc1cc(=O)n(-c2ccccc2)n1C	-11.4% (inactive)
CC(Cc1ccccc1)(NC(=O)CN)c1ccccc1 (stereo unspecified)	-18.4% (inactive)
CCN(CCCc1ccccc1)CCCc1ccccc1	10.6% (inactive)
